Reference: the supplement of paper PMC10849652
Of roughly 8,800 targets only a part is listed; those with a hit were picked by preference. About 0.5% of all pairs of compound and target were hits. Unmarked numbers belong to inactive results.

Columns and labels:
Assay in all cases: log2 fold change, soluble protein after heating vs DMSO (PISA); higher = thermal stabilisation; K562 lysate, 10 uM; active = over 0.2 and 3.5 SD of the protein, either way, in both replicates (recomputed)
lapatinib = compound: CS(=O)(=O)CCNCc1ccc(-c2ccc3ncnc(Nc4ccc(OCc5cccc(F)c5)c(Cl)c4)c3c2)o1 [lapatinib]
Method in brief: (§1)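 Log-two fold change in thermal stability relative to solvent controls is reported from duplicates. For each sample, crude K562 extract from dounce-homogenised pellets in PBS pH 7.4 with 1 mM MgCl2, at 1 mg/mL protein, was treated with 10 μM compound for 30 min. Aliquots heated for 3 min across 48°C-58°C were pooled, brought to 0.5% NP-40 at 4°C and cleared at 21,000xg for 90 min. The supernatant was quantified by TMTpro 16plex LC-MS/MS with channel sums equalised.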

pictilisib = compound: CS(=O)(=O)N1CCN(Cc2cc3nc(-c4cccc5[nH]ncc45)nc(N4CCOCC4)c3s2)CC1 [pictilisib]
Method in brief: as §1

crizotinib = compound: C[C@@H](Oc1cc(-c2cnn(C3CCNCC3)c2)cnc1N)c1c(Cl)ccc(F)c1Cl [crizotinib]
Method in brief: as §1

[1] = compound: C[C@H](C1=CC=C(C=C1)C(=O)NC2=C3C=CNC3=NC=C2)N
Method in brief: as §1

duvelisib = compound: C[C@H](Nc1ncnc2nc[nH]c12)c1cc2cccc(Cl)c2c(=O)n1-c1ccccc1 [duvelisib]
Method in brief: as §1

gandotinib = compound: Cc1cc(Nc2cc(CN3CCOCC3)c3nc(C)c(Cc4ccc(Cl)cc4F)n3n2)n[nH]1 [gandotinib]
Method in brief: as §1

tozasertib = compound: Cc1cc(Nc2cc(N3CCN(C)CC3)nc(Sc3ccc(NC(=O)C4CC4)cc3)n2)n[nH]1 [tozasertib]
Method in brief: as §1

doramapimod = compound: Cc1ccc(-n2nc(C(C)(C)C)cc2NC(=O)Nc2ccc(OCCN3CCOCC3)c3ccccc23)cc1 [doramapimod]
Method in brief: as §1

bafetinib = compound: Cc1ccc(NC(=O)c2ccc(CN3CC[C@H](N(C)C)C3)c(C(F)(F)F)c2)cc1Nc1nccc(-c2cncnc2)n1 [bafetinib]
Method in brief: as §1

[2] = compound: Cc1cccc(CC(=O)N2CCc3c2ccc(-c2cn(C)c4ncnc(N)c24)c3F)n1
Method in brief: as §1

nilotinib = compound: Cc1cn(-c2cc(NC(=O)c3ccc(C)c(Nc4nccc(-c5cccnc5)n4)c3)cc(C(F)(F)F)c2)cn1 [nilotinib]
Method in brief: as §1

[3] = compound: Cc1nc(Nc2n[nH]c3c2CN(C(=O)N[C@H](CN(C)C)c2ccccc2)C3(C)C)c2sccc2n1
Method in brief: as §1

dasatinib = compound: Cc1nc(Nc2ncc(C(=O)Nc3c(C)cccc3Cl)s2)cc(N2CCN(CCO)CC2)n1 [dasatinib]
Method in brief: as §1

[4] = compound: Cc1ncc(-c2ccnc(Nc3ccc(S(C)(=O)=O)cc3)n2)n1C(C)C
Method in brief: as §1

[5] = compound: Cn1cc(-c2ccc3c(c2)CCN3C(=O)Cc2cccc(C(F)(F)F)c2)c2c(N)ncnc21
Method in brief: as §1

quisinostat = compound: Cn1cc(CNCC2CCN(c3ncc(C(=O)NO)cn3)CC2)c2ccccc21 [quisinostat]
Method in brief: as §1

tipifarnib = compound: Cn1cncc1[C@@](N)(c1ccc(Cl)cc1)c1ccc2c(c1)c(-c1cccc(Cl)c1)cc(=O)n2C [tipifarnib]
Method in brief: as §1

[6] = compound: NC(=O)Nc1cc(-c2cccc(F)c2)sc1C(=O)N[C@H]1CCCNC1
Method in brief: as §1

[7] = compound: NC(=O)c1cnc(N[C@@H]2CCCC[C@@H]2N)nc1Nc1cccc(-n2nccn2)c1
Method in brief: as §1

[8] = compound: NC1(c2ccc(-c3nc4ccn5c(=O)[nH]nc5c4cc3-c3ccccc3)cc2)CCC1
Method in brief: as §1

Chain of UniProt Q96QU8 (Q96QU8 whole entry, looked up): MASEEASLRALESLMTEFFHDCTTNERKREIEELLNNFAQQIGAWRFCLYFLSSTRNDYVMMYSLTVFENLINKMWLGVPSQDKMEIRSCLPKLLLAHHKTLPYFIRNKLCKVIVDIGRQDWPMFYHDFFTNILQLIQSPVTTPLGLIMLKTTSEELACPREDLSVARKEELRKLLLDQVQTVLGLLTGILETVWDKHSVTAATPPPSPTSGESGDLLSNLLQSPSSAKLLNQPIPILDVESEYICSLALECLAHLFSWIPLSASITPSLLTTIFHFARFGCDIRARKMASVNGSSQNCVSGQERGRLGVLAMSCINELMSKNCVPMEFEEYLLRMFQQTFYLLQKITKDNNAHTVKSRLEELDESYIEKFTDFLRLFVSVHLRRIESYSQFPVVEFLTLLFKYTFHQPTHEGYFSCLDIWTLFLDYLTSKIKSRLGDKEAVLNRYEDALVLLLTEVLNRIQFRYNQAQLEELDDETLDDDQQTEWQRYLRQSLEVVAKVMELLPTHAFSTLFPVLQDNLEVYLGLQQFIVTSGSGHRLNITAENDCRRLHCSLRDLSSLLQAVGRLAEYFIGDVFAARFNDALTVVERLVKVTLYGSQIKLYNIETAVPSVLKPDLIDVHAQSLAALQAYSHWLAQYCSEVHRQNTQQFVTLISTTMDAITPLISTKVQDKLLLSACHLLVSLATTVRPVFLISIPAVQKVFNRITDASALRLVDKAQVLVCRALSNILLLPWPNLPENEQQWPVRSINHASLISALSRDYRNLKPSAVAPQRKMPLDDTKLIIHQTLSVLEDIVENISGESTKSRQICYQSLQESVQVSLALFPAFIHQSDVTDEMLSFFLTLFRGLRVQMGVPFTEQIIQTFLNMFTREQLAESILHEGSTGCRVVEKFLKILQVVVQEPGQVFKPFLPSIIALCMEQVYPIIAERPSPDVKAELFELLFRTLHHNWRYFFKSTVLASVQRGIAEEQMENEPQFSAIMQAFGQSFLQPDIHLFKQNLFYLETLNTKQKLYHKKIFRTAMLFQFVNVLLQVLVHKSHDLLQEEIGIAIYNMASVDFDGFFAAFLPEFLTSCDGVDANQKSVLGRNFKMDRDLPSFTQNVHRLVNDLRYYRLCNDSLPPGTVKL
Chain of UniProt O95619 (O95619 whole entry, looked up): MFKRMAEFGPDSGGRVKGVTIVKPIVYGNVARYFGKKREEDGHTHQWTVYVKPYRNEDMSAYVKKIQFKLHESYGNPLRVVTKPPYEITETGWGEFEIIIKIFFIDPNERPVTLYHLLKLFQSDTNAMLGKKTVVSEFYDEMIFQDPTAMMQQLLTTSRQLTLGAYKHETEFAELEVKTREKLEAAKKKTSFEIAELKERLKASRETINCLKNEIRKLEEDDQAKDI
Chain of UniProt Q9H269 (Q9H269 whole entry, looked up): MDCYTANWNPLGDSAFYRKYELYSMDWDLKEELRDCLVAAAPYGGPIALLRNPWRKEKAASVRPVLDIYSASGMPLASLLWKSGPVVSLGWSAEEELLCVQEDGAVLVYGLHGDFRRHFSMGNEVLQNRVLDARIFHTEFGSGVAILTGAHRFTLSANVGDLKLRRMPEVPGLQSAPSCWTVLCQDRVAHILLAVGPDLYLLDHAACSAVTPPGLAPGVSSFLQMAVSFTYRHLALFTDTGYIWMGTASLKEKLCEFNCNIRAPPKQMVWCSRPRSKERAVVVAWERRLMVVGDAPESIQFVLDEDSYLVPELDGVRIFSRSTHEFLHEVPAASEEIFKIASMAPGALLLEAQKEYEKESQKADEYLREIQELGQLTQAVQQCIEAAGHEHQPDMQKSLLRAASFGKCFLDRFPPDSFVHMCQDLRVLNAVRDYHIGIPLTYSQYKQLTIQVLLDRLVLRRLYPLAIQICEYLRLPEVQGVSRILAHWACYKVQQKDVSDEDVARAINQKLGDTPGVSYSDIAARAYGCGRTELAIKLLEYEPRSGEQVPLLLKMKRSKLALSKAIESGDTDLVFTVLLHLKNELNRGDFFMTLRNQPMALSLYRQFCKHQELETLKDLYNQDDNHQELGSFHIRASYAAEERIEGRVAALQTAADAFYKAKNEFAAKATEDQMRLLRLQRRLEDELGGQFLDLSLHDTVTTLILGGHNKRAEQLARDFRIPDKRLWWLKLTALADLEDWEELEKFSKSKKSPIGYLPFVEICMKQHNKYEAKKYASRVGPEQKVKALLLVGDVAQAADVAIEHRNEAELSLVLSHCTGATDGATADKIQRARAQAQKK
Chain of UniProt Q9H6S0 (Q9H6S0 whole entry, looked up): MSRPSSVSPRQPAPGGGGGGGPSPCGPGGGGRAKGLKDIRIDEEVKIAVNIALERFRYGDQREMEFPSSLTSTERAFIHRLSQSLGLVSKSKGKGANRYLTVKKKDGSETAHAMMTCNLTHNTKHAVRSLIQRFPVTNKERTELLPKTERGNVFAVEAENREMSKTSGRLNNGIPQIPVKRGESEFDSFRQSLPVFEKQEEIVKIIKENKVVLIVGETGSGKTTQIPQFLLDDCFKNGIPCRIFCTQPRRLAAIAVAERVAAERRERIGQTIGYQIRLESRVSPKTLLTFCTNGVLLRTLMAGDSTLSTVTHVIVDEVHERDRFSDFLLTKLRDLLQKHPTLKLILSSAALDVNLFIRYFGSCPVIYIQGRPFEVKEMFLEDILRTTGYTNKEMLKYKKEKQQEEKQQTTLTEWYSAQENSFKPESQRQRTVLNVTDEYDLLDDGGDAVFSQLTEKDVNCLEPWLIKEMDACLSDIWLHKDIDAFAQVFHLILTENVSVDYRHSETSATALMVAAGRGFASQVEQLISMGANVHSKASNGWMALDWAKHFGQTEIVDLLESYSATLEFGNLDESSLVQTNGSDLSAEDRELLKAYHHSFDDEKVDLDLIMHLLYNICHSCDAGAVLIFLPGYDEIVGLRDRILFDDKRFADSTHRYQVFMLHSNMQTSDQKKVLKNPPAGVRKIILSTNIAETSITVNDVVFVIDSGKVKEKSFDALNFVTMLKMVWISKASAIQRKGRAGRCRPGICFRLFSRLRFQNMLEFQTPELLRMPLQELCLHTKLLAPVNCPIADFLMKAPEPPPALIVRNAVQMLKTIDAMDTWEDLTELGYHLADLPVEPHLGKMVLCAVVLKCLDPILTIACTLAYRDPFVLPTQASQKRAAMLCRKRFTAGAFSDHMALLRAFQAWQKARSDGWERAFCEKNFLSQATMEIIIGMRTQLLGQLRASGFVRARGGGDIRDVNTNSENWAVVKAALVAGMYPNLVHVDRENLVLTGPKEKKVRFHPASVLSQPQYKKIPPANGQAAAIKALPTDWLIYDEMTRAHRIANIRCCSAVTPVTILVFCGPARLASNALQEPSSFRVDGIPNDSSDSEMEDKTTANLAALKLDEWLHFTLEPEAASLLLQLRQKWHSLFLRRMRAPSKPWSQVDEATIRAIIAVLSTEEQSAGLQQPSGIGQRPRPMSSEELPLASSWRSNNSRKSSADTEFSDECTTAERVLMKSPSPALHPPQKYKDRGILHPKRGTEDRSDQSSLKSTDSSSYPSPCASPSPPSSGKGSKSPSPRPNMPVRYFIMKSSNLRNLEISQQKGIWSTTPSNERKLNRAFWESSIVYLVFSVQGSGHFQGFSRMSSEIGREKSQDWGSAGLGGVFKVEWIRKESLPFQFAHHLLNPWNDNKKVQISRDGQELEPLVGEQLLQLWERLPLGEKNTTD
Chain of UniProt Q9Y6I4 (Q9Y6I4 whole entry, looked up): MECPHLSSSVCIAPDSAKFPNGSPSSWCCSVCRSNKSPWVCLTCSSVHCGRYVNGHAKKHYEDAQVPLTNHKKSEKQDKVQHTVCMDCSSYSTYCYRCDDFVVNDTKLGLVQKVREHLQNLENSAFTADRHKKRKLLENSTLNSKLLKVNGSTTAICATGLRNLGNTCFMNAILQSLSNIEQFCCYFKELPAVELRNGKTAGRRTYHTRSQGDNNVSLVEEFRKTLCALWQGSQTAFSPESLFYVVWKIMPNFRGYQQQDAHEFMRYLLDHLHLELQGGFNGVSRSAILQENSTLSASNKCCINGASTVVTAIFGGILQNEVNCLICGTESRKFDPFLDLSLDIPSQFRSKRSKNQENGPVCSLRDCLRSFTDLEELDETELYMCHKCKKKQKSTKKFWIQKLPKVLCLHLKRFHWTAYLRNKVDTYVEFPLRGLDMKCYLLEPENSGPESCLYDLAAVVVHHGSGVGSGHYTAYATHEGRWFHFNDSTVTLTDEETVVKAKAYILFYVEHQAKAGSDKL
Chain of UniProt Q96S55 (Q96S55 whole entry, looked up): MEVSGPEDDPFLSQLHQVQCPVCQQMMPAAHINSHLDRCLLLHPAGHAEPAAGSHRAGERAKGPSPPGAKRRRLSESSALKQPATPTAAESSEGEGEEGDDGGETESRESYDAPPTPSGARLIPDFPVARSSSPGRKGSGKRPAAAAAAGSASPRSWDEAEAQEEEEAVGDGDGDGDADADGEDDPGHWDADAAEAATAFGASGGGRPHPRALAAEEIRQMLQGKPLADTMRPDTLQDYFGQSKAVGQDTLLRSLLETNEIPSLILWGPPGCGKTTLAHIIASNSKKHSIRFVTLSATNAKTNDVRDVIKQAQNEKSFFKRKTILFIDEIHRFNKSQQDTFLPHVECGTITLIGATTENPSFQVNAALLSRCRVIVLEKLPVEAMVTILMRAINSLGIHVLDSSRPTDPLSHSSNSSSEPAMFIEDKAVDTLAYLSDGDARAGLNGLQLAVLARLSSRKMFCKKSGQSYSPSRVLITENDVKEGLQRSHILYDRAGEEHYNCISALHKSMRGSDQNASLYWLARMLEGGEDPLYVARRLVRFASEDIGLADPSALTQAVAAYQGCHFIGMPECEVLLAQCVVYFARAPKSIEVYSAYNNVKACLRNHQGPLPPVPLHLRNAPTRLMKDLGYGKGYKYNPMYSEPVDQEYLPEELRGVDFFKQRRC
Chain of UniProt P63027 (P63027 whole entry, looked up): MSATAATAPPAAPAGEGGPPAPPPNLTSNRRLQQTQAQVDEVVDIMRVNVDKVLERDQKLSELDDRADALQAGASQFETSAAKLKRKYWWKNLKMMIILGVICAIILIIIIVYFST

Target | log2 fold change (lapatinib) | log2 fold change (pictilisib) | log2 fold change (crizotinib) | log2 fold change [1] | log2 fold change (duvelisib) | log2 fold change (gandotinib) | log2 fold change (tozasertib) | log2 fold change (doramapimod) | log2 fold change (bafetinib) | log2 fold change [2] | log2 fold change (nilotinib) | log2 fold change [3] | log2 fold change (dasatinib) | log2 fold change [4] | log2 fold change [5] | log2 fold change (quisinostat) | log2 fold change (tipifarnib) | log2 fold change [6] | log2 fold change [7] | log2 fold change [8]
USP3 (UniProt Q9Y6I4) | -0.016 | 0.001 | -0.033 | 0.031 | 0.01 | -0.056 | 0.021 | -0.03 | 0.01 | -0.04 | 0.045 | -0.015 | -0.028 | 0.028 | 0.008 | -0.01 | -0.054 | 0.107 | -0.005 | -0.042
VPS16 (UniProt Q9H269) | -0.014 | 0.005 | -0.08 | -0.019 | 0.013 | -0.024 | 0.004 | -0.013 | -0.051 | 0.03 | 0 | 0.011 | -0.013 | 0.014 | 0.021 | -0.095 | -0.012 | 0.022 | 0.004 | 0.009
VAMP2 (UniProt P63027) | 0.045 | -0.05 | 0.105 | 0.062 | 0.051 | -0.057 | 0.074 | -0.083 | -0.002 | -0.147 | -0.034 | 0.034 | 0.002 | 0.066 | -0.009 | 0.262 | 0.041 | -0.027 | 0.019 | 0.067
VRK2 (UniProt Q86Y07) | 0.03 | 0.002 | -0.069 | 0.353 (active) | -0.016 | -0.04 | -0.026 | -0.063 | -0.03 | 0.03 | 0.048 | 0.219 | 0.185 | 0.017 | 0.17 | -0.044 | -0.018 | 0.026 | -0.003 | -0.006
UXT isoform 2 (UniProt Q9UBK9) | -0.018 | -0.073 | 0.003 | -0.018 | -0.006 | 0.084 | -0.053 | 0.012 | 0.089 | 0.065 | 0.012 | -0.019 | 0.079 | 0.019 | -0.05 | -0.03 | -0.015 | -0.04 | -0.026 | -0.036
YEATS4 (UniProt O95619) | 0.023 | 0.026 | 0.02 | 0.609 (active) | -0.015 | -0.126 | -0.006 | 0.064 | -0.033 | -0.083 | 0.1 | 0.154 | 0.11 | -0.196 | 0.035 | -0.038 | 0.071 | -0.011 | 0.018 | 0.044
VAC14 (UniProt Q08AM6) | -0.034 | -0.005 | -0.047 | -0.028 | -0.004 | -0.069 | -0.005 | 0.037 | -0.036 | 0.067 | -0.014 | 0.018 | -0.022 | 0.009 | 0.058 | -0.07 | -0.059 | 0.012 | -0.002 | -0.027
USP48 (UniProt Q86UV5) | -0.05 | 0.037 | 0.13 | -0.577 (active) | -0.022 | 0.068 | 0.035 | -0.181 | -0.134 | 0.182 | -0.016 | -0.045 | -0.016 | -0.032 | 0.005 | 0.19 | 0.033 | -0.077 | 0.005 | -0.012
XPO1 (UniProt O14980) | -0.039 | 0 | -0.034 | -0.037 | -0.026 | -0.043 | 0.021 | -0.001 | -0.02 | 0.07 | 0.011 | -0.011 | -0.038 | -0.014 | 0.021 | -0.007 | -0.009 | 0.021 | 0.011 | 0.006
XPO6 (UniProt Q96QU8) | -0.012 | -0.069 | -0.086 | -0.158 | 0.06 | 0.005 | 0.072 | 0.034 | -0.105 | 0.175 | 0.005 | 0.027 | -0.008 | -0.054 | -0.026 | -0.123 | -0.018 | 0.078 | 0.033 | -0.04
WDCP (UniProt Q9H6R7) | -0.048 | 0.017 | -0.079 | 0.022 | 0.038 | -0.058 | -0.03 | -0.02 | -0.027 | 0.002 | -0.01 | 0.001 | -0.035 | 0.006 | -0.018 | -0.107 | 0.009 | 0.014 | -0.069 | 0.007
WRNIP1 (UniProt Q96S55) | -0.021 | -0.043 | 0 | 0.054 | 0.012 | -0.047 | 0.022 | 0.001 | -0.043 | 0.045 | -0.008 | 0.002 | -0.018 | -0.05 | 0.066 | -0.035 | -0.02 | 0.053 | -0.008 | -0.001
YTHDC2 (UniProt Q9H6S0) | -0.029 | -0.007 | -0.042 | 0.023 | 0.032 | -0.013 | -0.03 | 0.007 | -0.022 | -0.066 | 0.006 | -0.001 | -0.043 | 0.03 | 0.03 | -0.046 | 0.022 | 0.06 | -0.007 | -0.054
WDR62 isoform 4 (UniProt O43379) | -0.025 | 0.028 | -0.048 | -0.021 | 0.006 | -0.032 | 0.034 | 0.038 | -0.05 | 0.08 | -0.001 | 0.003 | -0.026 | 0 | 0.022 | -0.103 | -0.051 | 0.031 | -0.02 | -0.031
VPS11 (UniProt Q9H270) | -0.025 | -0.027 | -0.029 | -0.008 | -0.04 | -0.083 | 0.024 | 0.039 | -0.077 | 0.065 | -0.007 | -0.008 | -0.003 | -0.018 | -0.002 | -0.055 | -0.002 | 0.06 | -0.003 | 0.003
ZMAT2 (UniProt Q96NC0) | 0.006 | 0.003 | -0.005 | 0.02 | -0.034 | -0.035 | -0.028 | 0.042 | 0.053 | -0.043 | -0.014 | 0.037 | 0.022 | 0.027 | 0.033 | -0.066 | -0.013 | -0.044 | 0.002 | -0.03
